# PubChem BioAssay (Tox21)
# Inconclusive results are not listed. Calls of active or inactive are those of the source. The call rests on the fitted dose curve; in most records, active means well fitted cell-killing curve with a large enough effect in the repeat runs; inconclusive means weak or mixed curves; inactive means flat fitted curve, though single readings scatter.
# Assay: qHTS RealTime-Glo MT Cell Viability Assay in HepG2 cells - 32 hour (AID 1224877); further: nearly all actives have a fitted effect of over 55% in size
# Details: RealTime-Glo luminescence; series mostly up to 76.8 µM; activity change, negative = cytotoxic: at the top concentration
# Description: U.S. Tox21 Program National Center for Advancing Translational Sciences [NCATS] NIH Chemical Genomics Center [NCGC] U.S. Environmental Protection Agency [EPA] National Institutes of Environmental Health Sciences [NIEHS] National Toxicology Program [NTP] U.S. Food and Drug Administration [FDA] Tox21 Assay Overview: Measure of cell viability is critical in the cell-base assay. Analysis of cell viability is necessary for the characterization of cell responses to cytotoxic drugs and environmental stress. A RealTime-Glo MT Cell Viability Assay to monitor cell viability in real time of continues cell culture during 40 hours of compound treatment was used to screen Tox21 10K library compounds in HepG2 cells. The RealTime-Glo MT Cell Viability Assay is a nonlytic, homogeneous, bioluminescent method to measure cell viability in real time using a simple, plate-based method. The assay involves adding NanoLuc luciferase and a cell-permeant prosubstrate to cells in culture. Viable cells reduce the proprietary prosubstrate to generate a substrate for NanoLuc luciferase. This substrate diffuses from cells into the surrounding culture medium, where it is rapidly used by the NanoLuc Enzyme to produce a luminescent signal. The signal correlates with the number of viable cells, making the assay well suited for cytotoxicity studies.
# Tox21 Assay Protocol Summary: The mixture of HepG2 cell suspension and reagents were dispensed at 600cells/6 ul/well in 1536-well tissue culture treated black solid bottom plates using a Multidrop dispenser. After the assay plates were incubated at a 37 C/5% CO2 incubator for 5 hours, 23 nL of compounds dissolved in DMSO, positive and negative controls was transferred to the assay plate by a pintool work station. The plates were incubated at 37 C for 40 hours. The luminescence intensity were measured at 0h, 8h, 16h, 24h, 32h and 40h time points using ViewLux plate reader during compound treatment.
# On the % scale 0 is the no-effect control and ±100 the full control effect.
row,SMILES,"activity change, negative = cytotoxic"
1,CC(=O)Nc1ccc(S(=O)(=O)Cl)cc1,0.572% (inactive)
2,COc1ccc(S(=O)(=O)N2c3ccc(Cl)cc3[C@@](O)(c3ccccc3Cl)[C@H]2C(=O)N2CCC[C@@H]2C(N)=O)cc1OC,-4.8% [at 35.3 µM] (inactive)
3,CC(COC(C)(C)C)OCCCO (stereo not given),-0.71% (inactive)
4,CC(C)C(=O)OCCc1ccccc1,1.68% (inactive)
5,O=C(O)CCSSCCC(=O)O,1.38% (inactive)
6,CCCN1C[C@H](CSC)C[C@@H]2c3cccc4[nH]cc(c34)C[C@H]21,-0.389% [at 35.3 µM] (inactive)
7,O=P(O)(O)OP(=O)(O)O,0.513% (inactive)
8,O=S(=O)(O)CCN1CCN(CCO)CC1,0.376% (inactive)
9,CC(CC=O)CCCC(C)(C)O (stereo not given),3.67% (inactive)
10,COP(=O)(OC)OC(c1ccc(Cl)cc1)P(=O)(OC)OC (stereo not given),2.4% [at 35.3 µM] (inactive)
11,O=C(O)Cc1ccc(Cl)cc1Cl,4.07% (inactive)
12,CCOC(=O)c1ccc(OC(=O)CCCCCN=C(N)N)cc1,-4.99% [at 35.3 µM] (inactive)
13,COCCc1ccc(OCC2CO2)cc1 (stereo not given),4.59% [at 35.3 µM] (inactive)
14,COC(=O)C1CC(=O)C(C(=O)OC)CC1=O (stereo not given),12.6% [at 6.97 µM] (inactive)
15,CCN(CC)CC(=O)Nc1c(C)cccc1C,0.16% [at 35.3 µM] (inactive)
16,CCCCC(CC)COCCO (stereo not given),0.346% (inactive)
17,Cc1ccc(C=O)cc1C,-0.141% (inactive)
18,CC1(CO)CN(c2ccccc2)NC1=O (stereo not given),3.96% (inactive)
19,CC(=C(CCOC(=O)C(C)C)SSC(CCOC(=O)C(C)C)=C(C)N(C=O)Cc1cnc(C)nc1N)N(C=O)Cc1cnc(C)nc1N,0.0201% [at 35.3 µM] (inactive)
20,O=C(NCC(O)CO)c1c(I)c(C(=O)NCC(O)CO)c(I)c(N(CCO)C(=O)CO)c1I (stereo not given),-0.366% [at 35.3 µM] (inactive)

row,SMILES,"activity change, negative = cytotoxic"
1,OC[C@H](Cc1cccc(O)c1)[C@H](CO)Cc1cccc(O)c1,-8.76% (inactive)
2,Cc1nc2n(c(=O)c1CCN1CCC(c3noc4cc(F)ccc34)CC1)CCC[C@H]2O,0.664% [at 15.8 µM] (inactive)
3,C[Si](C)=O,0.305% [at 6.97 µM] (inactive)
4,CC(C)c1ccc2cc(C(C)C)ccc2c1,-0.58% (inactive)
5,Cc1cccc(C)c1OCC(C)N (stereo not given),-1.56% [at 35.3 µM] (inactive)
6,O=S(O)(O)=S,5.2% [at 6.97 µM] (inactive)
7,CNC(=O)[C@H]1O[C@@H](n2cnc3c(NCc4cc(Cl)ccc4OCc4cc(C)no4)ncnc32)[C@H](O)[C@@H]1N,0.427% (inactive)
8,CC(C)CC(=O)O,0.345% (inactive)
9,CCCCNc1ccc(C(=O)OCCN(C)C)cc1,0.0506% [at 35.3 µM] (inactive)
10,CCCCCCCCC(=O)Cl,7.15% (inactive)
11,CCOc1cc(NC(C)=O)ccc1C(=O)OC,2.8% [at 35.3 µM] (inactive)
12,COc1cc(C(=S)N2CCOCC2)cc(OC)c1OC,4.18% [at 35.3 µM] (inactive)
13,CC(C)(C)c1n[nH]c(=S)n(N)c1=O,2.01% (inactive)
14,CCCC(=O)C(C)=O,1.56% (inactive)
15,COc1cc2c(cc1OC)[C@@H]1CC(=O)[C@@H](CC(C)C)CN1CC2,-3.16% [at 35.3 µM] (inactive)
16,CCCCCCCCCCl,0.687% (inactive)
17,C=C(C)C(=O)OCCNC(C)(C)C,0.161% (inactive)
18,C=CCCCCCCCCCCCC,-0.391% (inactive)
19,CCOCCOCCOCC,1.21% (inactive)
20,O=C1c2ccccc2C(=O)C1c1ccccc1,3.31% [at 35.3 µM] (inactive)
